# Ecoli rRNA inh = reduced GFP signal of wild-type E. coli, primary screen, bacterial rRNA inhibitor project, GFP/RFP fluorescence, OD600, single point; E. coli WT GFP vs humanized-ribosome RFP mutants, 24 h; stronger effect = lower value; DMSO median 0, no signal -100; GFP signal change (wild-type ribosome), % (no concentration beside the values); actives 1.6% (n = 350,000); AID 720706, 2013;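 active = significant combined selectivity score with lowered wild-type GFP, culture density cut under 30%, mutant RFP and density less affected; inactive = any of these conditions unmet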
# CFTR F508del cor = F508del CFTR correction, initial screen, CFBE line, single point. activity (quench increase), % at 7.58 µM. CFBE cells, YFP halide quenching; stimulated with forskolin plus potentiator P3; % fluorescence drop versus neutral controls. actives 0.36% (n = 350,000);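 active = mean added fluorescence quench of at least 8% versus neutral control, with both replicates also reaching 8%; inconclusive = only one of the mean or replicate conditions met; inactive = mean below 8% and not both replicates reaching 8%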;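 also: cells transiently co-express mutant CFTR-F508del with the halide-sensitive YFP; corrector assay measuring rescue of mutant channel to the surface after 24 h compound exposure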
# PvdQ acylase = P. aeruginosa PvdQ acylase inhibitors, primary screen, biochemical, fluorescence, plate reader and imaging, single point; purified PvdQ acylase; inhibition, % at 10 µM; actives 0.063% (n = 340,000); AID 488965, 2010; in the data active = inhibition above about 30%, passing the limit was not always enough; inconclusive = no clear call, values can overlap the other calls;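 also: 0% = vehicle neutral wells and 100% = reference inhibitor wells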
# ARNT-TACC3 inh = disruptors of ARNT/TACC3 protein interaction, primary screen, biochemical, AlphaScreen, single concentration; Transforming acidic coiled-coil-containing protein 3 (Homo sapiens), Q9Y6A5; AlphaScreen His-ARNT PAS-B/GST-TACC3 binding, luminescence; TACC3 fragment carries E629A point mutation; inhibition, % at 9.99 µM; actives 0.66% (n = 390,000);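 active = mean inhibition of replicates at least 50% and at least half of replicates each reaching 50%; inconclusive = half or more replicates reach 50% but mean below 50%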;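 also: 0% = complete ARNT plus TACC3 wells and 100% = ARNT alone without TACC3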
# ERAP1 HTS inh = human ERAP1 aminopeptidase inhibitors, primary screen, biochemical, single point, plate reader; Endoplasmic reticulum aminopeptidase 1 (Homo sapiens), Q9NZ08; actives 0.15% (n = 340,000); inhibition, % at 10.7 µM; recombinant ERAP1, Leu-AMC fluorescence, 60 min;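 active = mean replicate inhibition of at least 30%, or all replicates individually reaching that 30% level; inactive = mean below 30% and not every replicate reaching it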;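 also: 0% = neutral control wells and 100% = L-leucinethiol positive control wells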
# Target sequence (Q9NZ08 whole entry, looked up): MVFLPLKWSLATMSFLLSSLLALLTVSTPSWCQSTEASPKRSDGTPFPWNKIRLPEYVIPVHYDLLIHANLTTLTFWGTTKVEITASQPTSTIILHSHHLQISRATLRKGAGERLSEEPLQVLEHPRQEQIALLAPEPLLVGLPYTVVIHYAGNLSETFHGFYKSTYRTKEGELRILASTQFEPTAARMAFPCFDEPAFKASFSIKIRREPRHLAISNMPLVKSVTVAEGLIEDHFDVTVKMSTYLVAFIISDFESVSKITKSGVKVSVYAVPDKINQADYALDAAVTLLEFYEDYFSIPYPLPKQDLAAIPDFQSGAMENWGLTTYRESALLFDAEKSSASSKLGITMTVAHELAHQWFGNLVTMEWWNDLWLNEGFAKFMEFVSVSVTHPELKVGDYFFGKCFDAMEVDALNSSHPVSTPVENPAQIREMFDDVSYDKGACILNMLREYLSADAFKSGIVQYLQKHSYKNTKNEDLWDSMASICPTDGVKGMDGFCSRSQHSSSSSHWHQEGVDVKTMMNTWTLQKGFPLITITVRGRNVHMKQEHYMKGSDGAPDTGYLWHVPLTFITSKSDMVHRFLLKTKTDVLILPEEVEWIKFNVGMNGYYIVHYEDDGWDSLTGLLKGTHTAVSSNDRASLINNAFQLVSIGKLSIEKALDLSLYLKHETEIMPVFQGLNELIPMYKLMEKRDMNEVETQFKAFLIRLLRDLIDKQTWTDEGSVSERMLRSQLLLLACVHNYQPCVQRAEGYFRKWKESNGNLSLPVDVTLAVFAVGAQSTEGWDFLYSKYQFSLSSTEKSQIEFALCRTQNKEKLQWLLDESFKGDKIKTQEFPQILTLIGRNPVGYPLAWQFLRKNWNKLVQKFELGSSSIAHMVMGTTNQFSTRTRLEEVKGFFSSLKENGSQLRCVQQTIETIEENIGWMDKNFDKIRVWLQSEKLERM
# ARNT Alpha ctr = AlphaScreen signal interference compounds, dose response, artefact control for ARNT-TACC3 interaction inhibitor project, biochemical, luminescence, cherry-pick | His-ARNT PASB-GST AlphaScreen artifact counter-screen | AID 651705, 2012 | AC50, µM (titrated, usually from 68 µM), for inactives: at the highest dose activity change, negative = signal decrease | actives 50% (n = 1,200) | shares compounds with ARNT-TACC3 inh;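 active = every separate test run was called active for a drop in luminescence, with AC50 within twice the top valid dose, actives reach about 71 µM in these data; inconclusive = the separate test runs disagree in their calls; inactive = all runs inactive, including signal change in the wrong direction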
# AID977621 = growth inhibition of wild-type GFP E. coli, dose response, H69 mutant RFP, cherry-pick; shares compounds with Ecoli rRNA inh; E. coli wild-type GFP strain growth, fluorescence, 24 h; activity change, negative = inhibition at 50 µM; 1,900 tested, under 10 active;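 active = Wild-type ribosome reporter drop at least double the humanized mutant ribosome reporter drop, growth loss under a set limit; inconclusive = no clear call, values can overlap the other calls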;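 also: wild-type GFP and H69 mutant RFP strains grown together 50/50 in each well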
# Starred values were filed as active, the others as inactive; u = inconclusive; x = not tested or not shown; + = active, no number; ! = a repeat was not active. In the library only some 2.1% were active in any assay of this set; here they are far more common.
SMILES,Ecoli rRNA inh,CFTR F508del cor,PvdQ acylase,ARNT-TACC3 inh,ERAP1 HTS inh,others
CCOC(=O)[C@]12Cc3ccccc3[C@H]1N(C)C(=O)c1cc(OC)ccc12,-20.3*,0.3,x,x,x,AID977621=-16.4
CCCCn1c(NS(=O)(=O)c2ccc(C)cc2)c(C(=O)OCC)c2nc3ccccc3nc21,-22.4*,3.1,-6.0,-0.8,-2.9,AID977621=u
C[C@H]1CCCC(=O)CCC/C=C/c2cc(O)cc(O)c2C(=O)O1,x,-3.5,-9.9,4.2,-2.0,
COc1ccc(-c2cc(=NCCC(=O)O)c3cc(C)ccc3o2)cc1,-15.9,0.6,0.4,30.2*,20.8,ARNT Alpha ctr=-29.9%
O=C(Nc1ccc2ccccc2c1)c1nn(C23CC4CC(CC(C4)C2)C3)cc1Br,x,x,-6.4,2.9,x,
CCOC(=O)c1cc2c(cn1)[C@@H](CCO)NC2,4.3,-1.7,-7.2,55.5*,3.2,ARNT Alpha ctr=-6.4%
CCOC(=O)[C@]12Cc3ccccc3[C@H]1N(C(C)C)C(=O)c1cc(OC)ccc12,-42.9,-1.2,x,x,x,
COC(=O)[C@H]1[C@H](CO)[C@H]2Cn3c(ccc(/C=C/c4ccccc4)c3=O)[C@@H]1N2C(=O)C1CCC1,-6.2,-2.8,x,-13.1,-312.9,
COCCCn1c(N)c(C(=O)NCCC(C)C)c2nc3ccccc3nc21,x,x,-13.6,+,x,ARNT Alpha ctr=-2.2%
CC(=O)OC1N=C(c2ccccc2Cl)c2cc(Br)ccc2NC1=O (configuration not stated),-19.8*,-2.3,-6.1,0.3,2.8,AID977621=-14.3
CCCCn1c(O)c(C(C)=NCc2cc(OC)cc(OC)c2)c(=O)[nH]c1=O,x,x,-7.1,26.3*,x,
CCCOP(=O)(OCCC)C(NC(=O)c1cc(OC)c(OC)c(OC)c1)c1ccccc1 (configuration not stated),7.7,-6.5,-10.2,-3.0,x,
COc1ccc(Cc2c(O)[nH]c(=O)[nH]c2=O)c(OC)c1,10.9,-3.3,-7.7,14.9*,2.2,ARNT Alpha ctr=-3.7%
CCCCOCCCn1c(N)c(C(=O)OCCOC)c2nc3ccccc3nc21,x,x,-27.8,68.2*,x,ARNT Alpha ctr=-10.4%
CCN1[C@@H]2Cn3c(ccc(-c4cccc(OC)c4)c3=O)[C@H]1[C@@H](C(=O)OC)[C@@H]2CO,1.5,-0.1,x,-2.8,0.6,
COC(=O)[C@@H]1[C@@H](CO)[C@@H]2Cn3c(ccc(C4=CCCCC4)c3=O)[C@H]1N2C(=O)Cc1ccccn1,-3.0,-0.1,x,-1.7,-1.2,
COC(=O)c1c(C)n(Cc2ccccc2)c2ccc(O)cc12,-31.5,0.6,-12.6,-1.9,-0.6,
C[C@H]1CCC/C=C/[C@@H]2C[C@H](O)C[C@H]2[C@H](O)/C=C/C(=O)O1,x,15.8*!,5.1,3.4,0.3,
C[C@]12CCC3C(CC[C@H]4C[C@@H](O)CC[C@]34C)[C@H]1CC[C@H]2O (some centres not stated),-20.4*,-4.5,-12.1,-7.4,0.9,AID977621=-25.8
COC(=O)[C@H]1[C@H](CO)[C@H]2Cn3c(cccc3=O)[C@@H]1N2C(=O)C1CCC1,x,-0.5,x,2.9,0.9,
O=C(Cc1cccnc1)N1CCCCN2[C@@H](CO)[C@H](c3ccc(C#CC4CC4)cc3)[C@@H]2C1,x,-4.6,x,x,3.7,
COC(=O)C[C@@H]1CC[C@H]2NC[C@H](O)COC[C@@H]2O1,-0.4,4.4,x,-2.3,-3.0,
C[N+](C)(C)CC1CCCc2ccccc2C1=O (configuration not stated),19.6,-9.2,-13.7,-10.3,20.3,
Cc1cccc(S(=O)(=O)N2[C@@H]3Cn4c(ccc(-c5cccc(F)c5)c4=O)[C@H]2[C@@H](C(=O)O)[C@@H]3CO)c1,2.2,-0.2,x,x,x,
O=C(O)[C@H]1[C@H](CO)[C@H]2Cn3c(ccc(-c4cncnc4)c3=O)[C@@H]1N2C(=O)NC1CCCC1,2.3,-1.0,x,-8.4,-0.3,
O=c1[nH]c(=O)n(Cc2ccco2)c(O)c1C=NC1CC1,x,x,23.4,29.1,x,
CCOC(=O)c1c(C)n(Cc2ccccc2)c2ccc(O)cc12,-27.4*,-1.1,5.4,4.1,1.4,AID977621=-16
CCCCn1c(NC(=O)c2ccco2)c(C(=O)OCC)c2nc3ccccc3nc21,x,x,-7.4,29.9*,x,ARNT Alpha ctr=-14.1%
COc1cc2c(c(OC)c1OC)-c1ccc(O)c(=O)cc1[C@@H](N)CC2,x,0.7,2.8,57.8*,2.0,ARNT Alpha ctr=-34.9%

# Compound activity: PubChem BioAssay, Broad Institute
